Reference: the supplement of paper PMC6953052
Several values for one entry are separate records, joined by “and”; a condition that tells them apart may be missing. Identical values can stand only once. ± gives the standard deviation of the averaged measurements. The full ranking holds about 1,700 compounds; the median of “fraction of GFP-LC3-positive cells (≥5 vesicles/cell)” is about 0.058, and the highest 2% start at about 0.59. The full list was thinned out, with the highest values kept by preference.

system: CbCln3 +/+ GFP-LC3 cerebellar neuronal cells; experiment: fraction of GFP-LC3-positive cells (≥5 vesicles/cell); higher = more autophagosome accumulation
Method in brief: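 Compound (~50 nL in DMSO) was pin-transferred in duplicate onto wild-type or mutant CbCln3 cerebellar cells stably expressing GFP-LC3, seeded at 2 × 10^3/well in 384-well plates, for 24 h at 33 °C. After fixation in 3.2% PFA, three fields per well were imaged at 10×. The value reported is the duplicate average of the fraction of cells meeting a vesicle-count threshold, with CellProfiler counting GFP-LC3 vesicles per cell and out-of-focus images excluded. Cells met the threshold at 5 or more vesicles.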

Structure (SMILES)	fraction of GFP-LC3-positive cells
CC(=O)OCC(=O)[C@@]1(OC(C)=O)[C@@H](C)C[C@H]2[C@@H]3C[C@H](F)C4=CC(=O)C=C[C@]4(C)[C@@]3(F)[C@@H](O)C[C@@]21C [Diflorasone Diacetate]	0.085
O=C1Cc2c([nH]c3ccc(Br)cc23)-c2ccccc2N1	0.0413
CCCNC(=O)[C@H]1O[C@@H]1C(=O)N[C@H](C(=O)N1CCC[C@H]1C(=O)OC)C(C)CC (stereo not given in full)	0.399 and 0.352
CNCCC(Oc1ccccc1OC)c1ccccc1.Cl (stereo not given) [Nisoxetine hydrochloride]	0.0525
C[C@@H](O)[C@H]1C(=O)N2C(C(=O)O)=C(S[C@@H]3CN[C@H](C(=O)N(C)C)C3)[C@H](C)[C@H]12 [Meropenem]	0.0612
Nc1ccc(C(=O)NCC(=O)O)cc1 [Aminohippuric acid]	0.0809
COc1ccc(Cl)cc1C(=O)NCCc1ccc(S(=O)(=O)NC(=O)NC2CCCCC2)cc1	0.0797
CC(C)Cc1ccc([C@H](C)C(=O)O)cc1 [S-(+)-ibuprofen]	0.0447
O=[N+]([O-])c1cccc2c(Br)n[nH]c12 [Bromo-7-nitroindazole [3-Bromo-7-nitroindazole]]	0.0548
C1COC(NC(C2CC2)C2CC2)=N1.C1COC(NC(C2CC2)C2CC2)=N1.O=C(O)/C=C/C(=O)O [Rilmenidine hemifumarate]	0.0609
COc1ccc2c(c1)c(CC(=O)N1CCOCC1)c(C)n2C(=O)c1ccc(Cl)cc1	0.0513 ± 0.01
CCCCCCCCCCCCCCCCC(=O)O [Heptadecanoic acid]	0.0793
C[N+](C)(C)CCOC(N)=O.[Cl-] [Carbachol]	0.0698
CN(C)CCCn1cc(C2=C(c3c[nH]c4ccccc34)C(=O)NC2=O)c2ccccc21	0.0883 and 0.0921
Cn1cc(C2=C(c3cn(CCCSC(=N)N)c4ccccc34)C(=O)NC2=O)c2ccccc21	0.845 ± 0.071
COc1ccc(CCN(C)CCCC(C#N)(c2ccc(OC)c(OC)c2)C(C)C)cc1OC.Cl (stereo not given) [Verapamyl hydrochloride]	0.0534
COC(=O)[C@H]1[C@H]2C[C@H]3c4[nH]c5ccccc5c4CCN3C[C@@H]2CC[C@@H]1O.Cl [Corynanthine hydrochloride]	0.0351
Nc1ncn(C2O[C@H](CO)[C@@H](O)[C@H]2O)c(=O)n1 (stereo not given in full) [Azacytidine-5]	0.745
Nc1nc(S)c2ncn([C@@H]3O[C@H](CO)[C@@H](O)[C@H]3O)c2n1 [Thioguanosine]	0.131
NC(=O)c1ncn([C@@H]2O[C@H](CO)[C@@H](O)[C@H]2O)n1 [Ribavirin]	0.033
